Reference: PubChem BioAssay AID1578 (Sanford-Burnham Center for Chemical Genomics, 2009)
Screen size: about 290,000 compounds; about 3,000 (1%) were called active. The sample holds actives, similar compounds and a random draw of the others, so the mix is not that of the screen. No stated cut-off is given here; in the data, active means inhibition mostly above about 36% (no sharp cut-off); inactive means mostly below about 34%.

assay: NOD1 signaling inhibitors, primary screen, cell-based, luminescence, uHTS (AID 1578); details: NOD1-driven NF-kB luciferase reporter cells, at 4 µM, hits give high values;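 further: HEK-293T reporter cells stimulated with the NOD1 agonist gamma-tri-DAP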

Row | Compound | inhibition
1 | COc1cc(CN2CCCC(N3CCN(c4ccc(F)cc4)CC3)C2)ccc1F (stereo not drawn) | 61.4% (inactive)
2 | COC(=O)c1c(-c2ccccc2)csc1NC1=NS(=O)(=O)c2ccccc21 | 82.4% (active)
3 | CCC/C(O)=C1\C(=O)CCCC1=NCCc1c(C)[nH]c2ccc(OC)cc12 | 65.4% (active)
4 | COc1ccc(N2CCN(C(CNC(=O)C(=O)NCc3ccc4c(c3)OCO4)c3ccco3)CC2)cc1 (stereo not drawn) | -7.2% (inactive)
5 | Nc1ccc(Oc2ccc(Br)cc2)cc1 | -35.5% (inactive)
6 | CCCCNC(=O)[C@H](Cc1c[nH]c2ccccc12)NC(=O)c1ccccc1Cl | -18.4% (inactive)
7 | Cc1ccc2c(c1)C(=O)c1c(C(=O)O)cccc1-2 | -14.6% (inactive)
8 | CN(C(=O)CSc1ccccc1C(=O)O)C1CCCCC1 | -26.5% (inactive)
9 | Cc1cc(C(=O)CCl)c(C)n1-c1c(C)n(C)n(-c2ccccc2)c1=O | 42.5% (active)
10 | COc1ccc(S(=O)(=O)Nc2ccccc2C(=O)N2CCCCC2)cc1C | -14.5% (inactive)
11 | CC(C)(C)C(=O)NC(NC(=S)Nc1sc2c(c1C#N)CCCC2)C(Cl)(Cl)Cl (stereo not drawn) | 46.4% (inactive)
12 | O=C(Nc1cccc(S(=O)(=O)NC2=NCCC2)c1)C1CCC1 | -32.4% (inactive)
13 | CCc1ccc2[nH]c(=O)c(CN(CCCN3CCOCC3)C(=O)Nc3ccc(Cl)cc3)cc2c1 | -9.8% (inactive)
14 | O=C1C2C3C=CC(CO)(O3)C2C(=O)N1c1ccccc1-c1ccccc1 (stereo not drawn) | 72.3% (active)
15 | O=C(/C=C/Nc1ccc(F)cc1F)c1ccco1 | -11.6% (inactive)
16 | COc1ccccc1-[n+]1c(C)cc(/C=C2\Sc3ccccc3N2C)cc1C | 28.9% (inactive)
17 | Oc1c(Cl)cc(Cl)c2c1NCCC2 | -5.4% (inactive)
18 | CCCCCCS(=O)Cc1ccccc1 (stereo not drawn) | -9.9% (inactive)
19 | C=CCn1c(=O)c2ccccc2n2c(SC(C)C(N)=O)nnc12 (stereo not drawn) | -5.9% (inactive)
20 | CCCCCCc1cc2cc(C(=O)Nc3ccccc3)c(=O)oc2cc1O | 34.1% (inactive)
21 | O=C(c1ccc(N2CCCC2=O)cc1)N1CCN(c2ccc(Cl)cc2)CC1 | -4.5% (inactive)
22 | CC(C)/C=C/CN1CCN(CCCc2ccccc2)C(CCO)C1 (stereo not drawn) | 45.1% (inactive)
23 | Cc1cc(OCC(=O)N2CCN(c3ccccc3)CC2)c2c(C)cc(=O)oc2c1 | -49.6% (inactive)
24 | O=C(c1cc2ccccc2oc1=O)N(Cc1ccc2c(c1)OCO2)Cc1ccco1 | -2.2% (inactive)
25 | Cc1ccc(C)c(OC(=O)c2cccnc2)c1 | -20.5% (inactive)

Row | Compound | inhibition
26 | O=C(NCc1ccccc1)c1c(Cl)nc(Cl)c(Cl)c1Cl | 54.5% (active)
27 | COc1ccc(C(=O)NCCN2C(=O)S/C(=C\c3cccnc3)C2=O)cc1[N+](=O)[O-] | 1.6% (inactive)
28 | O=S(=O)(Nc1ccc2cn[nH]c2c1)c1ccc(Cl)cc1 | -12.5% (inactive)
29 | O=C(COC(=O)c1ccc(Cl)c([N+](=O)[O-])c1)NC1CCCC1 | 3.2% (inactive)
30 | CC1CN(CCc2ccccc2)c2nc3c(c(=O)n(C)c(=O)n3C)n2C1 (stereo not drawn) | -12.5% (inactive)
31 | CCCCNC(=O)c1cc2c(=O)n(CC)c3ccccc3c2s1 | -5.9% (inactive)
32 | COc1cccc(/C=C2\Sc3ccc(C(=O)NCc4cccnc4)cc3N(C)C2=O)c1 | 44.2% (inactive)
33 | COc1ccc(CC(=O)NC(C)c2nnc(SCCOc3ccc(OC)cc3)n2C)cc1 (stereo not drawn) | -0.8% (inactive)
34 | O=S(=O)(N/N=C\c1ccc2c(c1)OCO2)c1ccc(F)cc1 | -7.6% (inactive)
35 | CCOc1ccccc1C1C(C#N)=C(N)Oc2cc(C)n(Cc3ccccn3)c(=O)c21 (stereo not drawn) | 4.8% (inactive)
36 | Cc1ccc(N=Nc2c(N)[nH]n3c(=O)cc(C)nc23)cc1 | -20.5% (inactive)
37 | O=C(Nc1cccc(C(=O)O)c1)Nc1ccc2c(c1)OCO2 | 74.1% (active)
38 | CC(C)NC(=S)N1CCN(Cc2ccc3c(c2)OCO3)CC1 | -10.8% (inactive)
39 | CCCSc1nc(SCC(=O)NCc2ccccc2)c2c3c(sc2n1)COC(C)(C)C3 | -25.4% (inactive)
40 | O=C(O)CN1CCCCCC1=O | -31.2% (inactive)
41 | CCCOc1c(Br)cc(/C=N/O)cc1OC | 6% (inactive)
42 | Cc1ccc(NS(=O)(=O)c2c(C)[nH]c(C)c2C(=O)N2CCCCC2)cc1F | -24.4% (inactive)
43 | O=C(CN(C(=O)CNS(=O)(=O)c1ccccc1)c1ccc2c(c1)OCCO2)NC1CCCCC1 | -17.9% (inactive)
44 | N#CCSc1nc2ccccc2c(=O)n1CCC(=O)NCCc1ccccc1 | 32.7% (inactive)
45 | Cc1cc(NS(=O)(=O)c2ccc(NC(=O)C(C)Oc3ccc(Cl)cc3)cc2)no1 (stereo not drawn) | 6.9% (inactive)
46 | Cc1cccc2sc(NC(=O)CSc3cn[nH]n3)nc12 | 19% (inactive)
47 | Cc1cccc2c(C(=O)O)c3c(nc12)CCCCC3 | -22.2% (inactive)
48 | COCCn1c(C)cc(C2=NNC(=Nc3ccccc3)SC2)c1C | -63.4% (inactive)
49 | COc1ccc(NC(=O)CSc2nc3nc(-c4cccs4)cc(C(F)(F)F)c3c(=O)[nH]2)c(OC)c1 | 31.6% (inactive)
50 | Cc1c(C)c2ccc(O[C@@H]3O[C@H](CO)[C@H](O)[C@H](O)[C@H]3O)cc2oc1=O | -1% (inactive)

Row | Compound | inhibition
51 | O=C(NC(CO)c1ccccc1)c1ccco1 (stereo not drawn) | 3% (inactive)
52 | Cc1cc(NC(=O)CSc2cn(CCNC(=O)c3ccc(Cl)cc3)c3ccccc23)no1 | 75.9% (active)
53 | COc1ccc(NC(=O)[C@@H]2[C@@H]3C(=O)N(C4CCCCC4)C(=O)[C@@H]3C3c4ccccc4C=CN32)cc1 (stereo partly drawn) | -4.8% (inactive)
54 | CC(=O)Nc1ccc(NC2=Nc3ccccc3N3C2=Nc2c(c(C)nn2-c2ccccc2)C3c2ccccc2)cc1 (stereo not drawn) | 99% (active)
55 | COc1ccc2[nH]cc(/C=N/NS(=O)(=O)c3ccc(C)cc3)c2c1 | 44% (active)
56 | CCN1CCN(CC(=O)c2c[nH]c3ccc(C)cc23)CC1 | -10.6% (inactive)
57 | O=C(c1cc2sccc2n1Cc1ccccc1)N1CCc2ccccc21 | -5.9% (inactive)
58 | Cc1c(CCO)c(=O)[nH]n1S(=O)(=O)c1ccc(F)cc1 | -15.6% (inactive)
59 | Cc1ccc(NC(=O)CCNC(=O)c2ccco2)cc1Cl | -23.6% (inactive)
60 | Fc1ccc(C2NCCn3cccc32)cc1 (stereo not drawn) | 25.8% (inactive)
61 | O=C(CN(Cc1ccco1)C(=O)CNS(=O)(=O)c1ccc(F)cc1)NCCc1ccccc1 | -27.1% (inactive)
62 | CCN(CC)C(=S)SC1CCCCN(C(=O)c2ccccc2)C1=O (stereo not drawn) | 65.6% (active)
63 | C/C(=N\NC(=O)C1(C)CC1(Br)Br)c1cccc(NC(=O)c2ccc(C)o2)c1 (stereo not drawn) | 89.8% (active)
64 | Cc1c(C(C)C)c(=O)n(-c2ccc(S(=O)(=O)NCc3ccccc3)cc2)n1C | 44.6% (active)
65 | CN(C)S(=O)(=O)c1cccc(C(=O)Nc2ccccc2)c1 | -30.7% (inactive)
66 | COc1ccc(C(=O)N2CCC(C(=O)c3c(C)cc(C)cc3C)CC2)cc1 | -8.8% (inactive)
67 | c1ccc(CN(Cc2ccccc2)c2ncnc3c2nnn3Cc2ccccc2)cc1 | -2.6% (inactive)
68 | N#Cc1c(Sc2ncc(C(F)(F)F)cc2Cl)nsc1C/C=N\OCc1c(F)cccc1Cl | 23.5% (inactive)
69 | Cc1nnc2n(c1=O)C(CS(=O)(=O)c1ccccc1)CS2 (stereo not drawn) | 9.4% (inactive)
70 | Nc1nc(COc2ccccc2C=O)nc(Nc2ccccc2)n1 | -7.7% (inactive)
71 | O=[N+]([O-])c1ccccc1S(=O)(=O)c1ccccc1 | -2.8% (inactive)
72 | CCOC(=O)c1sc2ccccc2c1OC(=O)c1ccccc1OC | 46.4% (inactive)
73 | COc1ccc(-c2ccc(/C=C3\C(=O)N(c4ccccc4)N=C3c3ccccc3)o2)c([N+](=O)[O-])c1 | 10.5% (inactive)
74 | O=C(NCC(=O)N(c1ccc(Cl)cc1)C(C(=O)NC1CCCC1)c1cccnc1)c1ccco1 (stereo not drawn) | 6% (inactive)
75 | Cc1cc(C)cc(NC(=O)c2ccc(CN3CCc4ccccc4C3)cc2)c1 | 39.1% (inactive)

Row | Compound | inhibition
76 | COc1cc(C2NC(=O)NC(C)=C2C(C)=O)ccc1O (stereo not drawn) | 7.8% (inactive)
77 | Cn1ncc(Br)c1C(=O)N/N=C/c1cccc(OC2CSC2)c1 | 60.4% (active)
78 | COc1ccc2c(c1)N(C)/C(=C/c1cccc[n+]1C)S2 | 2.2% (inactive)
79 | CCOC(=O)N1CCC(NCCNC(=O)c2ccccc2Cl)CC1 | 9.8% (inactive)
80 | COc1ccccc1CNC(=O)CSc1n[nH]c(N)n1 | -8.6% (inactive)
81 | COc1cccc(-n2c(Cn3nc(C(F)(F)F)cc3C)n[nH]c2=S)c1 | 2.3% (inactive)
82 | O=C(Nc1nncs1)C1COc2ccccc2O1 (stereo not drawn) | -18.9% (inactive)
83 | CN(C)CCC1Sc2ccccc2Oc2ccccc21 (stereo not drawn) | -13.4% (inactive)
84 | O=C(Nc1cccc(Cl)c1)Nc1cccc(C(=O)O)c1 | -9.6% (inactive)
85 | COC(=O)c1ccccc1NC(=O)NCc1ccccn1 | -25.3% (inactive)
86 | COc1ccccc1S(=O)(=O)c1ccccc1[N+](=O)[O-] | -10.5% (inactive)
87 | CCOC(=O)CSc1ccc2nnc(-c3ccccc3)n2n1 | -21.3% (inactive)
88 | COc1ccc(/C(C)=N/NC(=O)c2sccc2-n2cccc2)cc1 | -58.2% (inactive)
89 | CC(NC(=S)Nc1ccc(OC(F)F)c(Cl)c1)C(C)(C)C (stereo not drawn) | -14.8% (inactive)
90 | Cc1ccc(-n2c3c(c(=O)[nH]c2=O)C(NS(=O)(=O)c2ccc(Cl)cc2)(C(F)(F)F)C(=O)N3)cc1 (stereo not drawn) | -31.8% (inactive)
91 | Clc1ccccc1OCCCOc1cccc2cccnc12 | -0.6% (inactive)
92 | O=C(Cc1ccc(F)cc1)NCCc1cnc[nH]1 | -7.3% (inactive)
93 | CC1(C)CC(=O)c2cc(N=C/C(C(=O)c3ccccc3)=C(\O)c3ccccc3)c(=O)oc2C1 | -21.7% (inactive)
94 | O=C(CSCc1ccccc1)NNc1c(F)c(F)cc(F)c1F | 34.4% (active)
95 | COc1cccc(/C=N/N(C)C2=NS(=O)(=O)c3ccccc32)c1O | -15.4% (inactive)
96 | Cc1noc(NC(=O)c2ccc(Cl)cc2)c1Cl | -33% (inactive)
97 | O=C(NCC1CCCO1)c1cccc(Oc2ccc([N+](=O)[O-])cc2)c1 (stereo not drawn) | -20.6% (inactive)
98 | O=C(Cc1ccccc1)NC(=S)Nc1ccc2oc(-c3ccccc3F)nc2c1 | -99.4% (inactive)
